According to PubChem BioAssay AID1159580 (chemical genetic matrix, 2015):
“And” between values parts separate entries of the source, which are not always exact repeats. Equal entries are not always repeated. Among all 5,500 compounds or so, about 2,000 (36%) were called active. Inconclusive results (about 18%) are left out. No stated cut-off is given here; in the data, active means normalized growth mostly below about 0.91 (no sharp cut-off); inconclusive means no clear call, values can overlap the other calls; inactive means mostly above about 0.92. This is one part of the list. More than one record can exist for a structure, and the calls need not agree.

Assay: chemical genetic growth profiling, strain panel (AID 1159580);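 further: tested at 20 µM; growth read once vehicle control cultures reached saturation at 30 °C; 1 = growth at the plate median or of vehicle wells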
Conditions: growth OD

Measured: normalized growth

CCN(CC)C(=S)SSC(=S)N(CC)CC
inactive: S. cerevisiae deletion strains, locus YOL147C, strain pex11, stronger effect = lower value 0.946
0.0502 (active) and 0.997 (inactive): S. cerevisiae deletion strains, locus YNL322C, strain KRE1, stronger effect = lower value
0.0528 (active) and 0.999 (inactive): S. cerevisiae deletion strains, locus YPL241C, strain CIN2, stronger effect = lower value
active: S. cerevisiae deletion strains, locus YNL153C, strain GIM3, stronger effect = lower value 0.0777 | S. cerevisiae deletion strains, locus YNL175C, strain NOP13, stronger effect = lower value 0.342 | S. cerevisiae deletion strains, locus YNL183C, strain NPR1, stronger effect = lower value -0.00035 | S. cerevisiae deletion strains, locus YNL197C, strain WHI3, stronger effect = lower value 0.0658 | S. cerevisiae deletion strains, locus YNL209W, strain ssb2, stronger effect = lower value 0.06 | S. cerevisiae deletion strains, locus YNL224C, strain SQS1, stronger effect = lower value 0.179 | S. cerevisiae deletion strains, locus YNL233W, strain BNI4, stronger effect = lower value 0.0544 | S. cerevisiae deletion strains, locus YNL248C, strain rpa49, stronger effect = lower value 0.0771 | S. cerevisiae deletion strains, locus YNL250W, strain rad50, stronger effect = lower value 0.0637 | S. cerevisiae deletion strains, locus YNL271C, strain bni1, stronger effect = lower value 0.0645 | S. cerevisiae deletion strains, locus YNL298W, strain CLA4, stronger effect = lower value 0.0615 | S. cerevisiae deletion strains, locus YNL307C, strain MCK1, stronger effect = lower value 0.0703 | S. cerevisiae deletion strains, locus YNL322C, strain KRE1 (second series), stronger effect = lower value 0.0666 | S. cerevisiae deletion strains, locus YNR049C, strain mso1, stronger effect = lower value 0.0606 | S. cerevisiae deletion strains, locus YNR052C, strain pop2, stronger effect = lower value 0.138 | S. cerevisiae deletion strains, locus YOL006C, strain TOP1, stronger effect = lower value 0.104 | S. cerevisiae deletion strains, locus YOL012C, strain htz1 0.179 | S. cerevisiae deletion strains, locus YOR001W, strain rrp6, stronger effect = lower value 0.0666 | S. cerevisiae deletion strains, locus YOR061W, strain CKA2, stronger effect = lower value 0.0499 | S. cerevisiae deletion strains, locus YOR069W, strain VPS5, stronger effect = lower value 0.0518 | S. cerevisiae deletion strains, locus YOR070C, strain gyp1, stronger effect = lower value 0.0741 | S. cerevisiae deletion strains, locus YOR080W, strain dia2, stronger effect = lower value 0.0684 | S. cerevisiae deletion strains, locus YOR083W, strain WHI5 (second series), stronger effect = lower value 0.0704 | S. cerevisiae deletion strains, locus YOR083W, strain WHI5, stronger effect = lower value 0.0659 | S. cerevisiae deletion strains, locus YOR106W, strain vam3, stronger effect = lower value 0.0652 | S. cerevisiae deletion strains, locus YOR136W, strain idh2, stronger effect = lower value 0.0727 | S. cerevisiae deletion strains, locus YOR144C, strain elg1, stronger effect = lower value 0.803 | S. cerevisiae deletion strains, locus YOR184W, strain ser1, stronger effect = lower value 0.0638 | S. cerevisiae deletion strains, locus YOR231W, strain MKK1, stronger effect = lower value 0.117 | S. cerevisiae deletion strains, locus YOR265W, strain rbl2, stronger effect = lower value 0.0575 | S. cerevisiae deletion strains, locus YOR270C, strain vph1, stronger effect = lower value 0.0967 | S. cerevisiae deletion strains, locus YOR290C, strain snf2, stronger effect = lower value 0.627 | S. cerevisiae deletion strains, locus YOR316C, strain cot1, stronger effect = lower value 0.0596 | S. cerevisiae deletion strains, locus YPL051W, strain arl3, stronger effect = lower value 0.0672 | S. cerevisiae deletion strains, locus YPL055C, strain LGE1, stronger effect = lower value 0.0641 | S. cerevisiae deletion strains, locus YPL078C, strain atp4, stronger effect = lower value 0.0676 | S. cerevisiae deletion strains, locus YPL106C, strain sse1, stronger effect = lower value 0.103 | S. cerevisiae deletion strains, locus YPL240C, strain hsp82, stronger effect = lower value 0.0557 | S. cerevisiae deletion strains, locus YPL256C, strain CLN2, stronger effect = lower value 0.13 | S. cerevisiae deletion strains, locus YPR119W, strain clb2, stronger effect = lower value 0.0619 | S. cerevisiae deletion strains, locus YPR141C, strain kar3, stronger effect = lower value 0.0641 | S. cerevisiae deletion strains, locus YPR163C, strain tif3, stronger effect = lower value 0.0693 | S. cerevisiae deletion strains, locus YPR167C, strain met16, stronger effect = lower value 0.0622 | S. cerevisiae deletion strains, strain wtn01, stronger effect = lower value 0.0586 | S. cerevisiae strains, strain wild type, stronger effect = lower value 0.05
